Records with an inconclusive call do not appear. Unless noted, the call rests on the fitted dose curve; in most records, active means well fitted curve in either direction with a large enough effect (not every such curve was filed as active); inconclusive means small, poorly fitted or top-dose-only effect, or another doubt; inactive means flat fitted curve, though single readings scatter.
Assays:
[1] = AP1 Signaling Pathway (AID 357); conditions: ME-180 AP-1-bla reporter, EGF-induced, beta-lactamase ratio, 5 h; at 17.2 µM (top of the series) unless noted;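 further: ME-180 reporter cells stimulated with EGF at its EC50 level; on the % scale 0 is the no-effect control and ±100 the full control effect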
Summary of the method: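 AP-1-bla ME-180 cells, Opti-MEM + 0.5% dialyzed FBS, plated overnight 37 °C. Cpd titration + EC50 EGF, 5 h 37 °C. CCF4 2.5 h RT; ex 405, em 460/530 ratio → %activity, AC50.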

[2] = NFAT Signaling Pathway (AID 444); conditions: Jurkat NFAT-bla M1, carbachol, beta-lactamase ratio, 5 h; at 17.2 µM (top of the series) unless noted;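 further: carbachol stimulus at about its EC50 of 1 µM final; on the % scale 0 is the no-effect control and ±100 the full control effect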
Summary of the method: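 Jurkat cells carrying an NFAT-driven β-lactamase reporter and co-transfected muscarinic M1 receptor were treated with compound plus carbachol (1 uM final, an EC50 level) for 5 h at 37 °C. CCF4 loading followed for 1 h at RT; 460/530 nm ratio gave %activity.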

[3] = Stat Signaling Pathway (AID 446); conditions: ME-180 (cervical carcinoma) SIE beta-lactamase reporter, IL-6 stimulated, 5 h; at 17.2 µM (top of the series) unless noted;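 further: ME-180 cervical cancer cells given 40 pM IL-6 alongside compound; SIE-controlled beta-lactamase reporter measured as 460/530 nm FRET emission ratio; on the % scale 0 is the no-effect control and ±100 the full control effect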
Summary of the method: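 Normalization used AC90 stimulation (300 pM IL-6) and AC90 inhibition (125 nM pan-JAK inhibitor at 40 pM IL-6). The underlying signal is SIE-driven beta-lactamase in ME-180 cells after 5 h IL-6 exposure with compound.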

[4] = molecular target: Glucocorticoid receptor (Homo sapiens) (UniProt P04150); assay: GR-GFP Redistribution (AID 450;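 active means compounds whose dose series gives a full or clear partial fitted curve of increased nuclear translocation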; further: potency means the concentration at half of the fitted maximal effect)
Chain of Glucocorticoid receptor (Homo sapiens) (P04150 whole entry, looked up): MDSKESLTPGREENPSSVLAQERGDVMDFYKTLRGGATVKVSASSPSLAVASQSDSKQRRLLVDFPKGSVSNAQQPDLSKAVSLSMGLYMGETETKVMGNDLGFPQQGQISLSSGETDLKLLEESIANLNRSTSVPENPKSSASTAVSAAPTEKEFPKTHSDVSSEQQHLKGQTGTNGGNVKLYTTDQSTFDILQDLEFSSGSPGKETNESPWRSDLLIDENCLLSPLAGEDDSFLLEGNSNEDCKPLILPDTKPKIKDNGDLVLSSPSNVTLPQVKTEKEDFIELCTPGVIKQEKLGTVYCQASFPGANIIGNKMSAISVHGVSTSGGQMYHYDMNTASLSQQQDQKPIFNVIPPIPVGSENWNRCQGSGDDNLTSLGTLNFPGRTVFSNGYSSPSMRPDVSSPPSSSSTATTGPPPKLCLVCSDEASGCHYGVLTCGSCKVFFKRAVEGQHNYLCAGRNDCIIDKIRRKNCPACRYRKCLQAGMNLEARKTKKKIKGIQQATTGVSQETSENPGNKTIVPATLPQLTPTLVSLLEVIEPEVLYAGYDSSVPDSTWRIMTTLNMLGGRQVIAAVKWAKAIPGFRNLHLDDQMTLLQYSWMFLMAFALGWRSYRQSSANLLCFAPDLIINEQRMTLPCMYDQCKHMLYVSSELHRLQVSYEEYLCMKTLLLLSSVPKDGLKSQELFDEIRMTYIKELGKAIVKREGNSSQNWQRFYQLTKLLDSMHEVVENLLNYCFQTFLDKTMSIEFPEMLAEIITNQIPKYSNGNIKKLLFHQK

CCN(CC)CCN1C(=O)C(O)=C(C(=O)c2cccs2)C1c1ccccn1 (stereo not given)
inactive: activity change, negative = inhibition [1] -0.981% | activity change, negative = inhibition [2] 9.2% | activity, negative = inhibition [3] -0.0775% | Potency [4] > 20.6 µM

COc1cccc(C(=O)N2CCN(Cc3ccccn3)CC2)c1OC
inactive: activity change, negative = inhibition [1] 2.17% | activity change, negative = inhibition [2] 7.94% | activity, negative = inhibition [3] 7.75% | Potency [4] > 20.6 µM

CCN(CC)CCN1C(=O)C(=O)/C(=C(/O)c2c(C)[nH]c(C(=O)OC)c2C)C1c1ccc(OC)cc1 (stereo not given)
inactive: activity change, negative = inhibition [1] 9.19% | activity change, negative = inhibition [2] 8.2% | activity, negative = inhibition [3] 9.4% | Potency [4] > 20.6 µM

COc1ccc(-n2ccc(=O)c3c2CCCC3=O)cc1
inactive: activity change, negative = inhibition [1] 1.82% | activity change, negative = inhibition [2] 1.88% | activity, negative = inhibition [3] 3.34% | Potency [4] > 20.6 µM

COc1ccc(CNC(=O)[C@H](C)NC(=O)C2CCN(S(=O)(=O)c3ccc(C)cc3)CC2)cc1
inactive: activity change, negative = inhibition [1] 0.123% | activity change, negative = inhibition [2] 0.0617% | activity, negative = inhibition [3] 2.4% | Potency [4] > 20.6 µM

Cc1cc2c(C)nc(Cc3ccccc3)nc2o1
inactive: activity change, negative = inhibition [1] -3.87% | activity change, negative = inhibition [2] -3.38% | activity, negative = inhibition [3] 5.35% | Potency [4] > 20.6 µM

Cc1nc(Nc2ncc3c(n2)CCCC3=O)nc2ccccc12
inactive: activity change, negative = inhibition [1] 16.8% | activity change, negative = inhibition [2] 19.8% | activity, negative = inhibition [3] 0.527% | Potency [4] > 20.6 µM

C=CCN(C(=O)CCC(=O)O)C1CC(=O)N(c2ccc(OC)cc2)C1=O (stereo not given)
inactive: activity change, negative = inhibition [1] 6.46% | activity change, negative = inhibition [2] -8.7% | activity, negative = inhibition [3] 5.71% | Potency [4] > 20.6 µM

Cc1nc2c(=O)n(C)c(=O)[nH]c2n1Cc1ccccc1
inactive: activity change, negative = inhibition [1] 10.3% | activity change, negative = inhibition [2] 14.6% | activity, negative = inhibition [3] -0.854% | Potency [4] > 20.6 µM

CCn1c(SCC(=O)O)nc2sc3c(c2c1=O)CCC3
inactive: activity change, negative = inhibition [1] 5.13% | activity change, negative = inhibition [2] -8.87% | activity, negative = inhibition [3] -5.86% | Potency [4] > 20.6 µM

Cc1cc(=O)oc(C)c1C(=O)N1CCN(Cc2ccc3c(c2)OCO3)CC1
inactive: activity change, negative = inhibition [1] 6.44% | activity change, negative = inhibition [2] 17.1% | activity, negative = inhibition [3] 5.97% | Potency [4] > 20.6 µM

Cc1cccc(N2C(=O)CC(N3CCN(Cc4ccc(Cl)cc4)CC3)C2=O)c1 (stereo not given)
inactive: activity change, negative = inhibition [1] 1.23% | activity change, negative = inhibition [2] 6.12% | activity, negative = inhibition [3] 1.94% | Potency [4] > 20.6 µM

CCOc1ccc(-c2nc(C#N)c(N3CCN(CC)CC3)o2)cc1
inactive: activity change, negative = inhibition [1] -12.4% | activity change, negative = inhibition [2] 21% | activity, negative = inhibition [3] 19.7% | Potency [4] > 20.6 µM

Cc1ccc(-n2c(N)c(C(N)=O)sc2=S)cc1
inactive: activity change, negative = inhibition [1] 6.9% | activity change, negative = inhibition [2] 9.14% | activity, negative = inhibition [3] -24.5% | Potency [4] > 20.6 µM

CCOC(=O)c1c(CN2CCN(C)CC2)n(C)c2cc(Br)c(OC)cc12
inactive: activity change, negative = inhibition [1] 5.82% | activity change, negative = inhibition [2] 20.5% | activity, negative = inhibition [3] -13% | Potency [4] > 20.6 µM

Cn1c(Cn2cnc3ccccc32)nc2ccccc21
inactive: activity change, negative = inhibition [1] -1.15% | activity change, negative = inhibition [2] 3.95% | activity, negative = inhibition [3] -2% | Potency [4] > 20.6 µM

CCOC(=O)CNS(=O)(=O)c1cc(-c2nn(C)c(=O)c3ccccc23)ccc1C
inactive: activity change, negative = inhibition [1] 7.12% | activity change, negative = inhibition [2] -12.6% | activity, negative = inhibition [3] -5.95% | Potency [4] > 20.6 µM

O=C(NCc1ccco1)c1cnn2c1NC(c1ccccc1)CC2C(F)(F)F (stereo not given)
inactive: activity change, negative = inhibition [1] -8.13% | activity change, negative = inhibition [2] -2.99% | activity, negative = inhibition [3] -6.74% | Potency [4] > 20.6 µM

Cc1cc(C)n(C(=O)CNC(=O)c2ccc3c(c2)OCCO3)n1
inactive: activity change, negative = inhibition [1] -0.109% | activity change, negative = inhibition [2] -6.13% | activity, negative = inhibition [3] 7.28% | Potency [4] > 20.6 µM

CCCCN(C(=O)CCC(=O)O)C1CC(=O)N(c2ccc(OCCC)cc2)C1=O (stereo not given)
inactive: activity change, negative = inhibition [1] 0.952% | activity change, negative = inhibition [2] -3.79% | activity, negative = inhibition [3] 5.12% | Potency [4] > 20.6 µM

CCCOC(=O)C1[C@H]2C(=O)N(Cc3ccco3)C[C@]23C=C[C@H]1O3 (stereo not given in full)
inactive: activity change, negative = inhibition [1] 0.485% | activity change, negative = inhibition [2] 2.35% | activity, negative = inhibition [3] 4.93% | Potency [4] > 20.6 µM

CC(NC(=O)NCc1cccnc1)(C(F)(F)F)C(F)(F)F
inactive: activity change, negative = inhibition [1] 12.2% | activity change, negative = inhibition [2] -2.79% | activity, negative = inhibition [3] 2.04% | Potency [4] > 20.6 µM

Cc1ccc(C2C(C(=O)c3cc4ccccc4o3)=C(O)C(=O)N2CCCN(C)C)cc1 (stereo not given)
inactive: activity change, negative = inhibition [1] 4.95% | activity change, negative = inhibition [2] -2.86% | activity, negative = inhibition [3] 1.75% | Potency [4] > 20.6 µM

c1ccc(C2=Nn3c(nnc3-c3ccccn3)SC2)cc1
inactive: activity change, negative = inhibition [1] -4.27% | activity change, negative = inhibition [2] -8.45% | activity, negative = inhibition [3] 5.46% | Potency [4] > 20.6 µM

CCCCNC(=O)c1cc2n(n1)C(C(F)(F)F)CC(c1ccccc1)N2 (stereo not given)
inactive: activity change, negative = inhibition [1] -14.9% | activity change, negative = inhibition [2] 11.1% | activity, negative = inhibition [3] -0.224% | Potency [4] > 20.6 µM
